Most compounds without a hit are left out; they make up all but 17% or so of the library.
HepG2 tox – kills HepG2 cells in TGF-b inhibitor counter-screen; actives 0.76% (n = 410,000); HepG2 CAGA-GFP viability, ATP luminescence, 18 h; Potency, µM (doses to about 46.1 µM), without a hit: at the highest dose activity change, negative = cytotoxicity, most hits filed as cytotoxic; AID 588856
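HepG2 CAGA-GFP cells (1000/well, DMEM with 1% FBS) received compound, then TGF-beta at 500 pg/mL final, and were incubated 18 hours at 37 degrees C. Viability was read by CellTiter-Glo luminescence. Media-only wells were set as complete cell-killing and DMSO as no toxicity.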
DT40 TDP1 no CPT – qHTS for Inhibitors of human tyrosyl-DNA phosphodiesterase 1 (TDP1): qHTS in cells in absence of CPT. actives 15% (n = 420,000). DT40 Tdp1-/- hTDP1 cells, no CPT, ATP luminescence, 48 h. Potency, µM (top dose mostly 46.2 µM), for the others: at the top dose activity change, negative = growth inhibition, actives largely listed as inhibitors; further: on the % scale 0 is the no-effect control and ±100 the full control effect; nearly all actives have a fitted effect of over 55% in size
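Luminescent ATP content (CellTiter-Glo) served as the growth readout. Knockout chicken DT40 cells expressing human TDP1 were exposed to compounds without camptothecin for a minimum 48 hr at 37 °C.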
S2 tox – reduces viability in counter-screen for ATXN expression inhibitors | S2 cells (HEK-293 line with an ATXN2-luciferase reporter) viability, CellTiter-Fluor protease fluorescence, 24 h | Potency, µM (top dose mostly 56.7 µM), actives largely listed as cytotoxic | actives 0.49% (n = 400,000); further: nearly all actives have a fitted effect of over 40% in size
DT40 TDP1 CPT – growth inhibition of DT40 Tdp1-/-;hTDP1 cells with camptothecin (screen for TDP1 inhibitors); chicken DT40 Tdp1-/-;hTDP1 cells + 20 nM CPT, ATP luminescence, 48 h; Potency, µM (highest dose often 46.2 µM), inactives show top-dose activity change, negative = growth inhibition, actives largely listed as inhibitors; actives 12% (n = 420,000); AID 686979; further: on the % scale 0 is the no-effect control and ±100 the full control effect; nearly all actives have a fitted effect of over 55% in size
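Chicken DT40 Tdp1-/- cells complemented with human TDP1, 400 cells/well, exposed to compounds plus 20 nM camptothecin for at least 48 h at 37 C; viability read as ATP content by CellTiter-Glo luminescence.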
ATXN2 expr inh – inhibitors of ATXN2 expression; HEK-293 ATXN2-luciferase reporter, luminescence, 24 h; Potency, µM (doses to about 57 µM), inactives show at the top dose activity change, negative = inhibition, actives largely listed as inhibitors; actives 0.72% (n = 360,000); AID 1745845; further: on the % scale 0 is the no-effect control and ±100 the full control effect; nearly all actives have a fitted effect of over 55% in size
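ATXN2-luciferase reporter cells (luciferase flanked by upstream and downstream ATXN2 gene portions) were treated 24 h at 37 °C with compounds at up to 57 uM. SteadyGlo luminescence gave expression; GF-AFC fluorescence gave viability.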
TGFb SMAD3 inh – blocks TGF-b signaling; HepG2 CAGA-GFP TGF-b/SMAD3 reporter, GFP fluorescence, 18 h; TGF-beta stimulated, 500 pg/mL final; Potency, µM (doses to about 46.1 µM), for the others: top-dose activity, negative = inhibition, hits mostly inhibitors; actives 1.2% (n = 410,000); further: on the % scale 0 is the no-effect control and ±100 the full control effect; nearly all actives have a fitted effect of over 65% in size
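First, reporter cells (HEPG2 CAGA-GFP) rested 2 h at 37 degrees C. Next, compounds were pinned in and TGF-beta added to 500 pg/mL final. After 18 h, GFP was imaged per cell and summed per well.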
The depositor's hits bear a star; i = inactive; ? = inconclusive; . = no result given; ! = not confirmed by another sample. The call rests on the fitted dose curve; in most records, active means well fitted curve in the direction sought with a large enough effect; inconclusive means small, poorly fitted or top-dose-only effect, or another doubt; inactive means no such curve, though single readings can be large; an effect the other way counts as inactive or inconclusive. Potency means the concentration at half of the fitted maximal effect.

SMILES	HepG2 tox	DT40 TDP1 no CPT	S2 tox	DT40 TDP1 CPT	ATXN2 expr inh	TGFb SMAD3 inh
CCOC(=O)Nc1cccc(OCC(=O)Nc2ccc(OC)cc2OC)c1	-0.3%	9.2µM*	i	?	-4.9%	-6.1%
CCC(C(=O)NC1CCCC1)N(C(=O)c1snc(C(N)=O)c1N)c1ccc(OC)c(OC)c1 (stereo unspecified)	-1.5%	-14.1%	i	11.4%	-0.9%	-4.1%
COc1cccc(-c2nnc(SCN3C(=O)c4ccccc4C3=O)n2C)c1	-12.0%	-5.6%	i	?	1.5%	-12.1%
O=C1N[C@@H](Cc2cn(S(=O)(=O)c3ccc([N+](=O)[O-])cc3)c3ccccc23)C(=O)N[C@H]1Cc1ccccc1	-5.5%	?	i	20.6µM*	-33.5%	?
Cc1cc(C)c(S(=O)(=O)N2CCCCC2CCNC(=O)C(=O)NCc2ccccn2)c(C)c1 (stereo unspecified)	1.3%	?	i	?	-4.9%	-2.1%
CCOC(=O)C(C)Sc1cnccn1 (stereo unspecified)	-3.5%	3.9%	.	19.0%	.	-2.6%
CCCn1ccc2c(OCC(=O)Nc3ccc(NC(C)=O)cc3)cccc2c1=O	-11.6%	?	i	?	-0.8%	7.1%
O=c1c2ccccc2sc2nc(CCl)nn12	-53.8%	?	?	?	?	?
O=C(Nc1cccc(S(=O)(=O)N2CCOCC2)c1)c1ccc(Cl)nc1	-12.1%	23.1µM*	i	16.4µM*	.	?
COc1ccc(-c2cn3nc(N4CCCC(C(=O)NCc5ccc(Cl)cc5)C4)sc3n2)cc1 (stereo unspecified)	-10.6%	8.2µM*	i	9.2µM*	12.6%	-17.3%
Cc1[nH]n(-c2ccc(Cl)cc2)c(=O)c1/C=N/c1nnc(-c2ccccc2)s1	-50.4%	16.4µM*	?	?	22.6%	-3.9%
COc1ccc(C=C2C=C(C(C)(C)C)C(=O)C(C(C)(C)C)=C2)cc1OC	-49.0%	7.31µM*	i	?	?	?
CCC(C(=O)O)n1ccc2cc(S(=O)(=O)N3CCCCC3)ccc21 (stereo unspecified)	-2.4%	-8.6%	i	-3.5%	10.8%	-9.2%
CCOC(=O)c1cc(-c2ccncc2)nc2c1c(C)nn2-c1ccccn1	-26.2%	16.4µM*	?	?	-2.3%	-11.8%
Cc1ccc(C(=O)Nc2nnc(S(=O)(=O)N3CCc4ccccc43)s2)cc1	-25.7%	-25.1%	i	-24.3%	1.9%	?
CCCCNC(=O)c1nc(C2CCN(S(=O)(=O)c3cccc(C(F)(F)F)c3)CC2)oc1-c1cccc(C(F)(F)F)c1	-32.7%	6.3%	i	0.3%	8.3%	0.1%
OC1c2cc(Cl)cc(Cl)c2N=C2CCCN21 (stereo unspecified)	-14.2%	-1.3%	i	1.8%	-16.1%	-27.7%
CN(C)c1nc(-c2ccccn2)nnc1-c1ccccc1	-4.3%	14.6µM*	i	10.3µM*	8.91µM*	2.5%
COc1ccc(CCNC(=O)Cc2c(C)c3c(cc(C)c4c(C)c(C)oc43)oc2=O)cc1	-9.3%	3.0%	.	-3.9%	.	-10.0%
CCNC(=O)c1c(NC(=O)c2cc(-c3cc(C)ccc3O)n[nH]2)sc2c1CCCC2	-14.8%	16.4µM*	i	?	-20.9%	-0.6%
Oc1ccc(C[C@H]2CNCCN2CC2CCCCC2)cc1	-19.3%	16.4µM*	i	?	3.4%	-4.1%
COC(=O)[C@@]12CCCN1[C@H](c1ccc(-c3ccc(Cl)c(Cl)c3)cc1)[C@H]1C(=O)N(C)C(=O)[C@H]12	-38.7%	11.6µM*	?	?	?	?
O=C(COC(=O)C1CCN(S(=O)(=O)c2cccs2)CC1)NCc1ccc(F)cc1	-5.1%	9.9%	i	18.3%	9.0%	-19.7%
COc1ccc(NC(=O)c2ccc(NC(=O)CN3CCN(c4ccccc4O)CC3)cc2)cc1	-73.9%	18.4µM*	i	18.4µM*	.	?
Cc1ccc(NC(=S)/N=C(\N)Nc2nc(C)c3cc(C)c(C)cc3n2)cc1C	2.6%	?	?	?	-20.1%	-8.1%
SMILES	HepG2 tox	DT40 TDP1 no CPT	S2 tox	DT40 TDP1 CPT	ATXN2 expr inh	TGFb SMAD3 inh
CCOC(=O)C1(Cc2cccc(OC)c2)CCN(CCO)CC1	0.7%	0.1%	?	1.1%	-30.5%	12.5%
CCc1nc(Nc2cccc(OC)c2)c2oc3ccccc3c2n1	2.2%	?	.	?	-21.5%	22.9%
O=C(NCCCNc1ccc(C(F)(F)F)cc1[N+](=O)[O-])c1ccc(F)cc1	-3.1%	23.1µM*	i	16.4µM*	-11.2%	2.2%
COC(=O)c1c(SCC(=O)Nc2cccc(C(F)(F)F)c2)[nH]c2ccccc2c1=O	-21.3%	5.8µM*	i	5.8µM*	?	-10.2%
Cc1ccc(C(=O)NC(=C(Cl)Cl)S(=O)(=O)c2ccc(Cl)cc2)cc1	-11.4%	18.4µM*	?	?	?	?
Cc1cc(C)c2c(=O)cc(C(=O)Nc3sc4c(c3C(=O)NCC3CCCO3)CCCC4)oc2c1 (stereo unspecified)	-27.5%	-1.5%	i	-0.7%	-1.1%	-1.0%
CCCS(=O)(=O)c1nc(S(=O)(=O)c2ccc(C)cc2)c(NCCCOC(C)C)s1	-19.5%	16.4µM*	.	?	.	.
Cn1cc(S(=O)(=O)N2CCCC2)cc1C(=O)Nc1ccc(F)cc1F	-25.0%	-5.5%	.	?	.	-20.1%
CC(C)Oc1ccc(S(=O)(=O)N2CCOCC2)cc1NC(=O)CC1CCCC1	-0.4%	?	i	?	5.1%	-3.4%
COC(=O)c1cc(C(=O)OC)n(Cc2ccc(C)cc2)c1C	-0.1%	-10.7%	i	-17.5%	8.4%	8.4%
COCOCCn1cc(CN2CCS(=O)(=O)N(Cc3ccc(-c4ccc(C)cc4)cc3)C(C)C2=O)nn1 (stereo unspecified)	-15.3%	14.6µM*	?	?	-21.5%	-1.0%
CCC1CCCCN1CCCNC(=O)c1cc2c(=O)oc3ccc(C)cc3c2s1 (stereo unspecified)	-26.4%	?	i	?	-9.4%	-2.6%
Cc1ccc(NC(=O)N(Cc2ccc3c(c2)OCO3)Cc2cc3cc4c(cc3[nH]c2=O)OCCO4)cc1	5.1%	?	i	18.4µM*	-9.7%	-6.8%
CCCCC[C@@H](/C=C/C1C(=O)C=C[C@H]1C/C=C\CCCC(=O)O)OC(C)=O (stereo partly specified)	-21.3%	23.1µM*	?	20.6µM*	?	?
